Measured values published in PubChem BioAssay (NCI).
About 83,000 compounds went through this panel and 20% of them were active in at least one assay; those are over-represented in the sample as a whole.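 In brief: 96-well plates, 48 h treatment, single concentration, percent growth endpoint.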 A number with no mark means an inactive call. The source made the active and inactive calls. The calls were made as follows: active = growth percent below 10; inactive = the rest.

Each compound was assayed on HL-60(TB) leukemia (assay: NCI-60 one-dose screen, 48 h (100 = growth as untreated, 0 = no growth, -100 = all killed)). Settings: 10 µM unless noted.
Compound `CC1=C(C(=O)Nc2ccc(F)cc2)C(c2ccccc2)C2=C(CC(C)(C)CC2=O)N1` (configuration not stated) has a growth of 76%.
`C=C1CC[C@@H]2[C@](C)(COC(C)=O)[C@H](OC(C)=O)CC[C@@]2(C)[C@@H]1C/C=C1/C(=O)OC[C@H]1OC(C)=O` showed a growth of 79.1%.
In the case of `Cc1c(O)c(O)cc2c3c(oc12)CC(c1ccc2c(c1)OCO2)CC3=O` (configuration not stated), the growth is reported as 73.7%.
`Cn1ccnc1C(=O)/C=C/c1ccc(C(=O)Nc2ccccc2O)cc1` was tested, and the growth was 0.702% (active).
`CCOc1cccc(/C=N\Nc2nc(=O)cc(C(=O)OC)s2)c1O` gave a growth of 72.8%.
Work on `COc1cc(C(=O)CCCl)ccc1O` yielded a growth of 95.8%.
`CC(C)CCSc1nc(-c2ccc(F)cc2)c(C#N)c(N2CCN(C)CC2)n1` was tested, and the growth was 73.8%.
`Cc1cc(NC(=O)COC(=O)c2sc3cc(F)ccc3c2Cl)no1` was tested, and the growth was 107%.
For `CC[C@]1(O)C[C@@H]2CN(CCc3c([nH]c4ccccc34)[C@@](C(=O)OC)(c3cc4c(cc3OC)N(C)[C@H]3[C@@](O)(C(N)=O)[C@H](O)[C@]5(CC)[C@@H]6C[C@@H]6CN6CC[C@]43[C@@H]65)C2)C1`, the growth was -3.28% (active).
In the case of `COc1ccc(OC)c(-c2c(C#N)c(-c3ccco3)nc3c2c(-c2ccccc2)nn3-c2ccccc2)c1`, the growth is reported as 105%.
Compound `Cc1cc(C)cc(NC(=O)Cn2nncc2CN2C(=O)CSC2=O)c1` has a growth of 97.9%.
For `C=C(C)[C@@H]1CC[C@]2(C(=O)N3CCN(C)CC3)CC[C@]3(C)[C@H](CC[C@@H]4[C@@]5(C)C/C(=C/c6ccncc6)[C@H](O)C(C)(C)[C@@H]5CC[C@]43C)[C@@H]12`, the growth was -25.2% [100 µM] (active).
